From paper PMC4336329 (PLoS ONE, 2015)
In all, about 310,000 compounds went through this assay and about 14,000 (4.5%) showed an effect of 50% or more. The effect is printed as a negative number. Shown is part of a subset that was picked to be rich in strong results.

target: human ether-à-go-go-related gene (hERG) potassium channel (human, UniProt Q12809); assay: primary screen, population patch clamp on CHO cells stably expressing hERG; higher = less effect of the substance
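Also: peak tail current of the secondary pulse compared with the same well before compound.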

human ether-à-go-go-related gene (hERG) potassium channel, sequence (Q12809 whole entry, looked up): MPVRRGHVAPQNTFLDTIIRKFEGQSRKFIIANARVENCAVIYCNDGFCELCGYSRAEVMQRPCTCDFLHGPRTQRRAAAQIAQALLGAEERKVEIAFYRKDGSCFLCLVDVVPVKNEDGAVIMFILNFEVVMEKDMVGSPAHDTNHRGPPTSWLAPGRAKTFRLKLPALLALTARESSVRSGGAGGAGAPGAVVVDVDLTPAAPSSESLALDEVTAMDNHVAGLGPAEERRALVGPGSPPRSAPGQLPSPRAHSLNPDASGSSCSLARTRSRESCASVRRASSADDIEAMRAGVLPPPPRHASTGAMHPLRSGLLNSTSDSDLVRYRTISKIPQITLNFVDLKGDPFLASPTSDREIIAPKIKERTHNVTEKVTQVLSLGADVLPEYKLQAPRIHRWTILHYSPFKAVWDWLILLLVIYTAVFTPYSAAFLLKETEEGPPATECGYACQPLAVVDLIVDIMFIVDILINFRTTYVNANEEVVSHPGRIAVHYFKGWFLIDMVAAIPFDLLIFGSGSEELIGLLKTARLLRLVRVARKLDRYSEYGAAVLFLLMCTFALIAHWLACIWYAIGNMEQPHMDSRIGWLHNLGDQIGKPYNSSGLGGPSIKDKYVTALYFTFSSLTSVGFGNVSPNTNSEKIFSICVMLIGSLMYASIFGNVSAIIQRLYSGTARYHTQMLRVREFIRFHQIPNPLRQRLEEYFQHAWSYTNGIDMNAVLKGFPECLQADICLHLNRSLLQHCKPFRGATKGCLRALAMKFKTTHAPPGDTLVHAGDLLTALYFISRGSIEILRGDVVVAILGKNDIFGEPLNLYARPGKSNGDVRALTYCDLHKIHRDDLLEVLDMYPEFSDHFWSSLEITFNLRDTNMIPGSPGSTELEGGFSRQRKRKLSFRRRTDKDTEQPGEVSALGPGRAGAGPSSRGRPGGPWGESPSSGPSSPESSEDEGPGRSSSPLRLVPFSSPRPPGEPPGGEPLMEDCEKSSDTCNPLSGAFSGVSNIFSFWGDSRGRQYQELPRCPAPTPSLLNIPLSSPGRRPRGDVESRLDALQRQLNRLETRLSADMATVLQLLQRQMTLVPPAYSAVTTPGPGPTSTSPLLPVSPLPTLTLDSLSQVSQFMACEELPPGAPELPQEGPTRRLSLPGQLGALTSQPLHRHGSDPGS

Compound	hERG current change (%, negative = inhibition) at 10uM [%]
COc1ccc(CN2CCN(Cc3cccc4nonc34)CC2CCO)c(C)c1C (stereo not drawn)	-68.3
Cc1cnc(C(=O)OCC(=O)N=c2sccn2Cc2ccccc2Cl)cn1	10.1
CCOc1ccc2nc(SC3CC(=O)N(c4ccc(C)cc4)C3=O)sc2c1 (stereo not drawn)	-6.29
CCCCc1ncc(CN2CCC(n3nccc3NC(=O)c3ccccc3Cl)CC2)[nH]1	-40.3
COc1ccc(Cl)cc1NC(=O)CN1CCC(n2nnc3cc(F)ccc32)CC1	-7.93
CC1CN(C(=O)CCC(=O)NCc2ccccc2)c2cc(Cl)ccc2O1 (stereo not drawn)	-11.5
CN1CCN(C(=O)CCN2C(=O)/C(=C/c3ccccc3Cl)SC2=S)CC1	9.65
CC(=O)N1N=C(c2ccc(Cl)cc2)CC1c1ccc([N+](=O)[O-])cc1 (stereo not drawn)	11.8
O=C1OCCC1Sc1nnc(-c2cccs2)n1Cc1ccccc1 (stereo not drawn)	-29.5
O=C(OCC(=O)N1CCCC1=O)c1ncc(Cl)c(Cl)c1Cl	0.304
Cc1ccc(N2CC(C(=O)Nc3ccc(C)c(S(=O)(=O)N(C)C)c3)CC2=O)cc1 (stereo not drawn)	-25.2
CCOC(=O)c1sc(NC(=O)c2ccc(S(=O)(=O)N3CCCCC3)cc2)nc1-c1ccccc1	18.1
Fc1ccc(N2CCN(c3cnc4ccccc4n3)CC2)cc1	6.24
O=[N+]([O-])c1cccc(-c2ccc(SCc3cccnc3)nn2)c1	-55
CCCCCCCCCCOC(=O)Cn1c(COc2ccccc2)[n+](C)c2ccccc21.[Cl-]	-76.1
Cn1ccnc1C(=O)C1CCCN(Cc2cn[nH]c2-c2ccc(-c3ccccc3)cc2)C1 (stereo not drawn)	-67.9
CCc1ccc(NC(=S)NCC2CCCN2CC)cc1 (stereo not drawn)	-32.2
CN(Cc1nc2ccccc2c(=O)[nH]1)C(=O)c1ccc(S(=O)(=O)N(C)C)cc1	4.04
Cn1cc(C(=O)OCC(=O)Nc2ccccc2)c2ccccc21	-8.39
CN(CC(=O)Nc1ccc(Cl)c(Cl)c1)C(=O)/C=C/c1ccc(F)cc1	1.66
COc1cccc(CNC(=O)CN(C)S(=O)(=O)c2ccc3c(c2)n(C)c(=O)c(=O)n3C)c1	10.3
Cl.NC(=O)c1ccc(OCCC(O)N2CC=C(c3ccc(F)cc3)CC2)cc1 (stereo not drawn)	-71.2
C=CCn1cc(C(=O)NCCOC)c(=O)c2cc(S(=O)(=O)N(CC)CC)ccc21	-13.9

Compound	hERG current change (%, negative = inhibition) at 10uM [%]
CCOc1ccccc1CNC(=O)c1nn(CC)cc1[N+](=O)[O-]	9.07
Cc1ccc(CNC(=O)c2cc3c(=O)n4ccccc4nc3n(CC3CCCO3)c2=N)cc1 (stereo not drawn)	-81.3
CCc1nn(CCCC(=O)N2CCC(C)CC2)c(=O)c2cc3occc3n12	-2.71
CC(=O)N1CCN(c2ccccc2NC(=O)c2ccc(C#N)cc2F)CC1	-49.6
COn1c(-c2ccc(Cl)cc2Cl)nc2ncccc21	-1.12
Cc1ccc2cc(C3CC(c4ccco4)=NN3S(C)(=O)=O)c(Cl)nc2c1 (stereo not drawn)	-15
CCOc1ccc(N(CC(=O)N2CCN(Cc3ccccc3)CC2)S(C)(=O)=O)cc1	-12.2
Cc1ccc(NC(=O)N2CCCc3ccccc32)cc1	-6.25
CCCOc1ccc(/C=N/Nc2cc(N3CCOCC3)ncn2)c(O)c1	13.4
O=[N+]([O-])c1ccc(Nc2ccccn2)c([N+](=O)[O-])c1	-4.46
O=C(NCCCn1ccnc1)/C(=C\c1ccccc1Cl)NC(=O)c1ccccc1	-41.2
c1ccc(CN=C2NN=C(c3cc4ccccc4o3)CS2)cc1	-16.3
CCN(CCO)Cc1cn[nH]c1-c1ccc(C)c(C)c1	9.28
COC(=O)c1ccc(/C=C2/SC(=S)N(CCCC(=O)Nc3ccccn3)C2=O)cc1	15.4
COc1ccc(C(=O)CN2CCN(S(=O)(=O)c3cccc([N+](=O)[O-])c3)CC2)cc1	-112
COc1ccc(CC(=O)NC(C)c2nnc(SCCOc3ccc(OC)cc3)n2C)cc1 (stereo not drawn)	-11.2
Cc1ccccc1NC(=S)NC(C)C(c1ccccc1)N1CCN(C)CC1 (stereo not drawn)	-12.5
O=C(COC(=O)c1cccc(S(=O)(=O)NCc2ccccc2)c1)Nc1ccccc1OC(F)F	11.5
O=C(c1ccc(OC2CCN(Cc3ccccc3OC(F)F)CC2)cc1)N1CCCC1	-3.42
Cc1ccc(NC(=O)CSc2nc(=O)cc(N)n2-c2ccccc2)cc1	20.3
Cn1c(=O)c2c(ncn2CC(COCc2ccc(Cl)cc2)OCc2ccc(Cl)cc2)n(C)c1=O (stereo not drawn)	-51.1
Cc1cc(Cl)ccc1OCCCC(=O)N1CCCCC1	-14.2
Clc1ccccc1Cc1noc(CN2CCCCC2CCc2ccccn2)n1 (stereo not drawn)	-29.4

Compound	hERG current change (%, negative = inhibition) at 10uM [%]
CCCCC(CC)CNC(=O)C1C2C=CC(C2)C1C(=O)O (stereo not drawn)	-4.63
NC(=O)C1CCN(c2oc(-c3ccccc3)nc2S(=O)(=O)c2ccc(Br)cc2)CC1	-55.9
COCCOC(=O)c1cc(C(=O)c2cc(F)ccc2O)coc1=N	9.29
Cn1c(=O)c2c(nc(N/N=C/c3cccnc3)n2Cc2ccccc2)n(C)c1=O	-51.2
CC(=Nc1ccccc1N)c1c(O)n(C)c(=O)n(C)c1=O	21
COc1cccc(C(c2c(O)nc(SC)n(C)c2=O)c2c(O)nc(SC)n(C)c2=O)c1	0.717
COc1cc(OC)c(OC)cc1/C=C(\C#N)C(=O)NCc1cccs1	20.6
O=C1N(c2cccc(Cl)c2)C(c2cccnc2)N2CCCN12 (stereo not drawn)	-4.39
COc1ccc(CN(C(=O)c2cc3ccccc3oc2=O)C2CCS(=O)(=O)C2)cc1 (stereo not drawn)	-18.9
Cc1c(-c2ccncc2)oc2ccc(Br)cc2c1=O	-41.2
Oc1ccc(/C=N/Nc2nccnc2Cl)c(O)c1	0.455
O=[N+]([O-])c1ccc(Oc2cnc3ccccc3n2)cc1	7.44
COc1ccc(C(=O)COC(=O)/C=C/c2ccc(S(=O)(=O)Nc3cccc(S(N)(=O)=O)c3)cc2)cc1	4.88
O=C(Nc1cccc(-n2cnnn2)c1)c1cccnc1	4.53
CCC(C)(C)c1ccc(OCCCC[n+]2ccc(C)cc2)c(C(C)(C)CC)c1.[Br-]	-75.7
CCOC(=O)/C(=C/c1c(C)n(C)c2ccc([N+](=O)[O-])cc12)C(C)=O	-19.6
O=C(CN1CCN(c2ccc(O)cc2)CC1)Nc1ccc2c(c1)OCCO2	2.24
CC(=O)Nc1ccc(/C=C(\C#N)C(=O)NC2CCCCC2)cc1	11.2
COC(=O)c1ccc(C(=O)OC)c(NC(=S)N2CCN(c3ccccc3F)CC2)c1	-52.9
C=CCn1c(COc2ccc(OC)cc2)nnc1SCn1nnc2ccccc2c1=O	-27.1
CSc1nnc(NC(=O)c2nc(S(=O)(=O)Cc3ccccc3)ncc2Cl)s1	0.719
CC(C)C[C@@H](CO)N1CCN(CCc2ccccc2)CCC1=O	-23
O=C(Oc1ccccc1)Oc1ccc2c(c1)oc(=O)c1ccccc12	16.9

Compound	hERG current change (%, negative = inhibition) at 10uM [%]
CCN(Cc1nc2ccccc2c(=O)[nH]1)Cc1nc2cc(OC)c(OC)cc2c(=O)[nH]1	14.9
COc1ccc(-n2c(COc3ccc(Cl)cc3)nnc2SCc2ccc(C#N)cc2)cc1	0.977
COc1ccc(CN2CCN(CCC(C)C)C(CCO)C2)cc1Cn1cccn1 (stereo not drawn)	-48.1
CC1CC(C)CN(S(=O)(=O)c2ccc3c(c2)CC(C)N3C(=O)C2CCC2)C1 (stereo not drawn)	4.7
Cn1c(=O)c2c(nc(N/N=C/c3cccnc3)n2Cc2ccc(F)cc2)n(C)c1=O	-16.8
CC(C)(CO)NCc1cc(Br)ccc1OCc1ccccc1.Cl	-35.5
CCN(CC)S(=O)(=O)c1ccc(OC)c(NC(=O)CCS(=O)(=O)Cc2ccccc2)c1	-28
CC(C)NC(=O)C1CCN(Cc2cnn(-c3ccccc3)c2-n2cccc2)CC1	-8.99
O=C1N=C(N2CCN(c3ccccc3)CC2)S/C1=C/c1cccs1	-49.3
O=C(NCCCN1CCCC1)c1ccc2c(c1)N(Cc1ccccc1)CCS2	-69.6
CC(=O)c1nn(-c2cccc(Br)c2)cc1C(=O)c1ccc(Br)cc1	12.7
O=c1[nH]c(=O)n(Cc2ccco2)c(O)c1C=NC1CCN(Cc2ccccc2)CC1	-59.2
COC(=O)c1[nH]c2cc(OC)ccc2c1NC(=O)CN1CCN(c2cccc(C)c2)C(C)C1 (stereo not drawn)	-0.154
O=C(NNc1ccnc2cc(Cl)ccc12)C1CCCCC1	16.1
CC(NC(=O)/C(=C/c1cccc([N+](=O)[O-])c1)NC(=O)c1ccco1)C(=O)O (stereo not drawn)	0.397
CCn1nnc(NC(=O)Cc2ccc(Cl)cc2)n1	3.52
CC(C)C[C@H](NC(=O)NCCC1=CCCCC1)C(=O)O	-4.82
COc1ccc2ncn(-c3ccccc3)c2c1	-7.39
CCc1cc(OCCCCNCc2ccccc2)ccc1Cl.O=C(O)C(=O)O	-25.6
CCOc1cc(N2CCOCC2)c(OCC)cc1NC(=O)CN1CCN(Cc2ccc3c(c2)OCO3)CC1.Cl	-55.8
COc1ccc(CNCCc2c(C)[nH]c3ccc(OC(F)(F)F)cc23)c(OC)c1.O=C(O)C(=O)O	-51
